# From PubChem BioAssay (NCATS)
# Results filed as inconclusive are left out. Where a call stands in place of a potency, no number is given. The source made the active and inactive calls. Calls come from the whole dose curve; as a rule, active = well fitted cell-killing curve with a large enough effect; inconclusive = small, poorly fitted or top-dose-only effect, or effect the other way; inactive = no such curve, though single readings can be large or run the other way.
# Assay: Quantitative High-Throughput drug screen in 47 multiple myeloma cell lines against the NCATS MIPE library collection: Karpas620_DSMZ cell viability assay (AID 1918959)
# Conditions: Karpas620 myeloma viability, CellTiter-Glo ATP luminescence, 48 h; series mostly up to 45.8 µM
# Procedure, shortened: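 Inhibition of cell viability is measured here. Each line was plated at 500 cells per well, treated with MIPE 4.0 drugs, kept 48 hours at 37C, then assayed for ATP content by CellTiter-Glo luminescence.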
# Note: nearly all actives have a fitted effect of over 30% in size.
# Potency is the fitted concentration of half-maximal effect.
row,SMILES,Potency
1,C[C@@H](NC(=O)c1ncnc(N)c1Cl)c1ncc(C(=O)Nc2cc(C(F)(F)F)c(Cl)cn2)s1,26.4 µM (active)
2,NC1(C(=O)N[C@@H](CCO)c2ccc(Cl)cc2)CCN(c2ncnc3[nH]ccc23)CC1,2.64 µM (active)
3,CC(C)=CCCC(C)=CCCC(C)=CCCC(C)=CCCC(C)=CCCC(C)=CCCC(C)=CCCC(C)=CCCC(C)=CCO,inactive
4,CC(=O)OCC(=O)[C@@]12OC(C)(C)O[C@H]1C[C@H]1[C@@H]3C[C@H](F)C4=CC(=O)C=C[C@]4(C)[C@@]3(F)[C@@H](O)C[C@@]12C,inactive
5,c1ccc(-c2oc3ncnc(NC[C@@H]4CCCO4)c3c2-c2ccccc2)cc1,6.62 µM (active)
6,CCCCCOC(=O)Nc1nc(=O)n([C@@H]2O[C@H](C)[C@@H](O)C2O)cc1F (stereo partly specified),inactive
7,Nc1[nH]nc2nnc(-c3c(-c4ccccc4)nn4ccccc34)cc12,16.6 µM (active)
8,CCCCC(F)(F)[C@@]1(O)CC[C@H]2[C@H](CC(=O)[C@@H]2CCCCCCC(=O)O)O1,inactive
9,O=C(Nc1cccc(C(F)(F)F)c1)Nc1cc(S(=O)(=O)NC2CC2)ccc1-c1ccsc1,inactive
10,CCN(CC)CCCCNc1nc2cc(Cl)c(Cl)cc2nc1-c1ccc(-c2cccs2)s1,9.35 µM (active)
11,COc1cc(CNC(=O)CCCCC=CC(C)C)ccc1O,inactive
12,O=S(=O)(O)c1ccc2cc(N=Nc3cc(S(=O)(=O)O)c4cccnc4c3O)ccc2c1,inactive
13,Cc1cn([C@@H]2C[C@@H](O)[C@H](CO)O2)c(=O)[nH]c1=O,inactive
14,CCCCC[C@H](O)C=C[C@H]1[C@H](O)CC(=O)[C@H]1CCCCCCC(=O)O,inactive
15,C[C@@H](O)[C@H]1C(=O)N2C(C(=O)OCOC(=O)C(C)(C)C)=C(SC3CN(C4=NCCS4)C3)[C@H](C)[C@H]12,inactive
16,N#CC(c1ccnc(NCCc2cccnc2)n1)c1nc2ccccc2s1 (stereo unspecified),9.35 µM (active)
17,CC1(C)OC2CC3C4CC(F)C5=CC(=O)C=CC5(C)C4C(O)CC3(C)[C@]2(C(=O)CO)O1 (stereo partly specified),inactive
18,COC(=O)N1CCN(Cc2cccc(NC(=O)Nc3ccc(C)nc3)c2F)CC1,inactive
19,CCN1C[C@H](C)n2c(c(O)c3c(=O)n(Cc4ccc(F)c(Cl)c4)nc(C(=O)NC)c32)C1=O,0.0066 µM (active)
20,CNC(=O)c1cc(Oc2ccc(NC(=O)Nc3ccc(Cl)c(C(F)(F)F)c3)c(F)c2)ccn1,10.5 µM (active)
21,CC[C@H](C)C(=O)O[C@H]1C[C@H](O)C=C2C=C[C@H](C)[C@H](CC[C@@H](O)C[C@@H](O)CC(=O)O)[C@H]21,inactive
22,CN1CC(=O)N2C(Cc3c([nH]c4ccccc34)[C@H]2c2ccc3c(c2)OCO3)C1=O (stereo partly specified),inactive
23,C[C@@]1(c2cc(-c3cncnc3)c(F)cc2F)CCSC(N)=N1,2.35 µM (active)
24,COc1cc2ncn(-c3cc(OCc4ccccc4S(C)(=O)=O)c(C#N)s3)c2cc1OC,inactive

# Assay: Quantitative High-Throughput drug screen in 47 multiple myeloma cell lines against the NCATS MIPE library collection: KMM1_JCRB cell viability assay (AID 1918960)
# Conditions: KMM1 myeloma viability, CellTiter-Glo ATP luminescence, 48 h; series mostly up to 45.8 µM
# Procedure, shortened: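 Luminescence from CellTiter-Glo, taken after 5 min at room temperature, reports cellular ATP as viability. Cells (500 per well) had been treated 48 h at 37 °C with MIPE 4.0 compounds, scaled between DMSO and medium-only controls.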
row,SMILES,Potency
1,CCc1cccc(CC)c1NC(=O)N1Cc2[nH]nc(NC(=O)c3ccc(N4CCN(C)CC4)cc3)c2C1,7.43 µM (active)
2,N#Cc1ccc(Oc2ccc3c(c2)COB3O)cc1,16.6 µM (active)
3,NC1(C(=O)N[C@@H](CCO)c2ccc(Cl)cc2)CCN(c2ncnc3[nH]ccc23)CC1,0.118 µM (active)
4,CC(C)=CCCC(C)=CCCC(C)=CCCC(C)=CCCC(C)=CCCC(C)=CCCC(C)=CCCC(C)=CCCC(C)=CCO,inactive
5,c1ccc(-c2oc3ncnc(NC[C@@H]4CCCO4)c3c2-c2ccccc2)cc1,3.32 µM (active)
6,CCCCCOC(=O)Nc1nc(=O)n([C@@H]2O[C@H](C)[C@@H](O)C2O)cc1F (stereo partly specified),inactive
7,Nc1[nH]nc2nnc(-c3c(-c4ccccc4)nn4ccccc34)cc12,4.69 µM (active)
8,CCOC(=O)[C@H](CCc1ccccc1)N[C@@H](C)C(=O)N1CCCC1C(=O)O (stereo partly specified),inactive
9,CCCCC(F)(F)[C@@]1(O)CC[C@H]2[C@H](CC(=O)[C@@H]2CCCCCCC(=O)O)O1,inactive
10,O=C(Nc1cccc(C(F)(F)F)c1)Nc1cc(S(=O)(=O)NC2CC2)ccc1-c1ccsc1,inactive
11,CC1(C)CC(=O)c2c(C(F)(F)F)nn(-c3ccc(C(N)=O)c(NC4CCC(O)CC4)c3)c2C1 (stereo unspecified),inactive
12,CCN(CC)CCCCNc1nc2cc(Cl)c(Cl)cc2nc1-c1ccc(-c2cccs2)s1,9.35 µM (active)
13,COc1cc(CNC(=O)CCCCC=CC(C)C)ccc1O,inactive
14,O=S(=O)(O)c1ccc2cc(N=Nc3cc(S(=O)(=O)O)c4cccnc4c3O)ccc2c1,inactive
15,CC1CCN(c2cc(N3CCN(C)CC3)ccc2NC(=O)c2cc(C#N)c[nH]2)CC1,inactive
16,Cc1cn([C@@H]2C[C@@H](O)[C@H](CO)O2)c(=O)[nH]c1=O,inactive
17,Cc1cccc(-c2[nH]c(C(C)(C)C)nc2-c2ccc3c(c2)OCO3)n1,3.72 µM (active)
18,CCCCC[C@H](O)C=C[C@H]1[C@H](O)CC(=O)[C@H]1CCCCCCC(=O)O,inactive
19,N#CC(c1ccnc(NCCc2cccnc2)n1)c1nc2ccccc2s1 (stereo unspecified),4.69 µM (active)
20,CC1(C)OC2CC3C4CC(F)C5=CC(=O)C=CC5(C)C4C(O)CC3(C)[C@]2(C(=O)CO)O1 (stereo partly specified),0.0235 µM (active)
21,C[C@@H]1CCO[C@H]2Cn3cc(C(=O)NCc4ccc(F)cc4F)c(=O)c(O)c3C(=O)N12,inactive
22,COC(=O)N1CCN(Cc2cccc(NC(=O)Nc3ccc(C)nc3)c2F)CC1,inactive
23,CCN1C[C@H](C)n2c(c(O)c3c(=O)n(Cc4ccc(F)c(Cl)c4)nc(C(=O)NC)c32)C1=O,inactive
24,CNC(=O)c1cc(Oc2ccc(NC(=O)Nc3ccc(Cl)c(C(F)(F)F)c3)c(F)c2)ccn1,2.96 µM (active)
25,CC[C@H](C)C(=O)O[C@H]1C[C@H](O)C=C2C=C[C@H](C)[C@H](CC[C@@H](O)C[C@@H](O)CC(=O)O)[C@H]21,inactive
26,CN1CC(=O)N2C(Cc3c([nH]c4ccccc34)[C@H]2c2ccc3c(c2)OCO3)C1=O (stereo partly specified),inactive
27,COc1cc2ncn(-c3cc(OCc4ccccc4S(C)(=O)=O)c(C#N)s3)c2cc1OC,inactive
